Measurements from PubChem BioAssay (NCATS).
Inconclusive results are not listed. A call without a number means that no potency is given here. The source made the active and inactive calls. Calls follow the shape of the dose curve; as a rule, active = well fitted inhibition curve with a large enough effect; inconclusive = small, poorly fitted or top-dose-only effect; inactive = no such curve, though single readings can be large or run the other way.

Each compound was assayed on Zika virus NS2B-NS3 protease (unlinked complex) (assay: Primary screen GU Rhodamine qHTS for Zika virus inhibitors: Unlinked NS2B-NS3 protease assay (AID 1347159; also: nearly all actives have a fitted effect of over 60% in size)). Details: Recombinant ZIKV NS2B-NS3 protease, Rhodamine110 substrate fluorescence; series mostly up to 107 µM.
How it was run: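 Noncovalent NS2B hydrophilic domain–NS3 protease domain complex (25 nM) preincubated 15 min at room temperature with compounds (up to 114 microM) in 10 mM Tris-HCl pH 8.0, 0.01% Tween 20; 1.5 microM Rhodamine110 substrate added, fluorescence change over 15 min fitted to Hill equation.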
Potency is read from the fitted curve at half-maximal effect.

Structure (SMILES) | Potency | activity change, negative = inhibition
OC[C@@]1(O)CO[C@@H](OC[C@H]2O[C@@H](Oc3ccccc3)[C@H](O)[C@@H](O)[C@@H]2O)[C@@H]1O | inactive | 
C=C1C2CCC3CC2(CC(O)C2(O)C1CC(OC1OC(CO)C(O)C(O)C1O)C2(C)C)CC3(C)O (centres undefined) | 20 µM (active) | 
CC1(C)Oc2ncnc(N)c2N=C1c1ccc(C2CCC(CC(=O)O)CC2)cc1 (centres undefined) | inactive | 
C=C[C@H]1[C@H](O[C@@H]2O[C@H](CO)[C@@H](O)[C@H](O)[C@H]2O)OC=C(C(=O)OC)[C@H]1CC=O | inactive | 
CC(=O)O[C@@H]1[C@H](O[C@@H]2O[C@H](CO)[C@@H](O)[C@H](O)[C@H]2O)[C@@H](O[C@@H]2O[C@@H](C)[C@H](O)[C@@H](O[C@@H]3O[C@H](CO)[C@@H](O)[C@H](O)[C@H]3O)[C@H]2O)[C@H](OC(=O)[C@]23CCC(C)(C)C[C@H]2C2=CCC4[C@@]5(C)C[C@H](O)[C@H](O[C@@H]6O[C@H](C(=O)O)[C@@H](O)[C@H](O)[C@H]6O)[C@@](C)(C(=O)O)C5CC[C@@]4(C)[C@]2(C)CC3)O[C@@H]1C (some centres undefined) |  | 16.2% [at 19.1 µM] (inactive)
CC(=O)c1ccc(O[C@@H]2O[C@H](CO[C@@H]3OC[C@@H](O)[C@H](O)[C@H]3O)[C@@H](O)[C@H](O)[C@H]2O)cc1 | inactive | 
O=C(C[C@@H]1C(C(=O)O)=CO[C@@H](O[C@@H]2O[C@H](CO)[C@@H](O)[C@H](O)[C@H]2O)/C1=C\CO)OCCc1ccc(O)cc1 | inactive | 
C[C@@H]1O[C@@H](OC2C(CO)OC(OCC3OC(OC(=O)[C@]45CCC(C)(C)CC4C4=CCC6[C@@]7(C)CC[C@@H](O)[C@](C)(C(=O)O)C7CC[C@@]6(C)[C@]4(C)CC5)C(O)C(O)C3O)C(O)C2O)[C@H](O)[C@H](O)[C@H]1O (some centres undefined) | inactive | 
COc1ccc(N2CCN(CCCNC(=O)Cn3c(=O)c4cccn4c4c(C)ccnc43)CC2)cc1 | inactive | 
Cc1ccc(-c2c(-c3nn(C)c4ncnc(N5CC[C@H](N6CCCCC6)C5)c34)cnn2C)cc1 | inactive | 
COc1cc(C2Oc3c(OC)cc(/C=C/C(=O)OC4CC(O)(C(=O)O)CC(O)C4O)cc3C2CO)ccc1O (centres undefined) | inactive | 
C=CC(C)(C)C12Nc3c(ccc4c3OC(C)(C)C=C4)C1(O)CC1C(=O)N3CCCC3C(=O)N12 (centres undefined) | inactive | 
C/C=C/C=C/C=C/C(=O)OC1C=C2C(O)OC(=O)[C@]2(O)[C@@]2(C)CCCC(C)(C)[C@H]12 (some centres undefined) | 6.31 µM (active) | 
CCC(C)(C)C1CCc2c(sc(NC(=O)c3ccc(Br)cc3)c2C#N)C1 (centres undefined) | inactive | 
Fc1ccc(-c2c3cccc(C(F)(F)F)c3nn2Cc2ccc(F)cc2Cl)cc1 | inactive | 
C[C@@H]1O[C@@H](O[C@H]2[C@H](OC(=O)[C@]34CCC(C)(C)C[C@H]3C3=CCC5[C@@]6(C)C[C@@H](O)[C@@H](O)[C@@](C)(CO)C6[C@H](O)C[C@@]5(C)[C@]3(C)CC4)OC[C@H](O)[C@@H]2O)[C@H](O)[C@H](O)[C@H]1O[C@@H]1OC[C@@H](O)[C@H](O[C@H]2O[C@H](C)[C@@H](O)[C@H](O)[C@@H]2O)[C@H]1O (some centres undefined) | inactive | 
CC(=O)O[C@@]1(C)[C@@H]2CC(=C(C)C)C(=O)C[C@@]2(C)CC[C@H]1OC(=O)C1(C)OC1C (some centres undefined) | inactive | 
CC1(C)CC[C@]2(C(=O)O[C@@H]3O[C@H](CO[C@@H]4O[C@H](CO)[C@@H](O)[C@H](O)[C@H]4O)[C@@H](O)[C@H](O[C@@H]4O[C@H](CO)[C@@H](O)[C@H](O)[C@H]4O)[C@H]3O)CC[C@]3(C)C(=CCC4[C@@]5(C)CC[C@H](O[C@@H]6OC[C@@H](O)[C@H](O)[C@H]6O)[C@@](C)(C(=O)O)C5CC[C@]43C)[C@@H]2C1 (some centres undefined) | inactive | 
CN1CCc2cc(Cl)c(O)cc2[C@@H](c2cccc3c2OCC3)C1 | inactive | 
CC(C)C(O)(CO)CCO[C@@H]1O[C@H](CO[C@H]2OC[C@](O)(CO)[C@H]2O)[C@@H](O)[C@H](O)[C@H]1O (some centres undefined) | inactive | 
C=C(C)[C@@]1(O)C[C@@]2(C)C(=CC1=O)CC[C@@H](O)[C@@H]2C | inactive | 
CC1=C2CC3C(CCC3(C)O)C(C)(O)CC2OC1=O (centres undefined) | inactive | 
CC1(C)CC[C@]2(C(=O)O[C@@H]3O[C@H](CO)[C@@H](O)[C@H](O)[C@H]3O)CC[C@]3(C)C(=CCC4[C@@]5(C)C[C@H](O)[C@H](O[C@@H]6OC[C@@H](O)[C@H](O)[C@H]6O)[C@@](C)(CO)C5CC[C@]43C)C2C1 (some centres undefined) | inactive | 
CN[C@H](CNC(=O)N1CCC[C@@H]([C@@H](OCCNC(=O)OC)c2cccc(Cl)c2)C1)C[C@H]1CCCOC1 | inactive | 
C=C1C(OC(C)=O)CCC2(C)CCC(C(C)(C)O)CC12 (centres undefined) | inactive | 
COC(=O)C1(O)C(OC(C)=O)CCC2C3(CC(c4ccoc4)OC3=O)C(C)=CCC21C(=O)OC (centres undefined) | inactive | 
CC(C)=CCC[C@](C)(O[C@@H]1O[C@H](CO[C@@H]2O[C@@H](CO)[C@H](O)[C@H]2O[C@@H]2OC[C@@H](O)[C@H](O)[C@H]2O)[C@@H](O)[C@H](O)[C@H]1O)[C@H]1CC[C@]2(C)[C@@H]1[C@H](O)CC1[C@@]3(C)CC[C@H](O[C@@H]4O[C@H](CO)[C@@H](O)[C@H](O)[C@H]4O[C@@H]4O[C@H](CO)[C@@H](O)[C@H](O)[C@H]4O)C(C)(C)C3CC[C@]12C (some centres undefined) |  | 0.816% [at 19.1 µM] (inactive)
CC(=O)OC1C(C)C2C(OC3OC(CO)C(O)C(O)C3O)OC=C(C(=O)O)C2C1OC(=O)c1ccccc1 (centres undefined) | inactive | 
CC(=O)N[C@H](Cc1c[nH]c2ccccc12)C(=O)OCc1cc(C(F)(F)F)cc(C(F)(F)F)c1 | inactive | 
